According to PubChem BioAssay (NCATS):
Records with an inconclusive call do not appear. A call without a number means that no potency is given here. Active and inactive are the calls of the source. The call rests on the fitted dose curve; in most records, active means well fitted curve in the direction sought with a large enough effect; inconclusive means small, poorly fitted or top-dose-only effect, or another doubt; inactive means no such curve, though single readings can be large; an effect the other way counts as inactive or inconclusive.

How the values were obtained:
[1] = molecular target: Aldehyde dehydrogenase, mitochondrial (Homo sapiens) (UniProt P05091); experiment: qHTS for Inhibitors of the Aldehyde Dehydrogenase Family (ALDH2) Primary screen (AID 2061308); further: nearly all actives have a fitted effect of over 55% in size
[2] = molecular target: Retinaldehyde dehydrogenase 3 (Homo sapiens) (UniProt P47895); experiment: qHTS for Inhibitors of the Aldehyde Dehydrogenase Family (ALDH1A3) Primary screen (AID 2061315)

SMILES: Cc1cccc(-n2cnc3cc(C(=O)N4CC(C)CC(C)C4)ccc32)c1 (stereo not given)
- Potency [1]: inactive
- Potency [2]: inactive

SMILES: Cc1cccc(-n2cnc3cc(C(=O)NC(C)(C)C)ccc32)c1
- Potency [1]: inactive
- Potency [2]: inactive

SMILES: Cc1ccc(NC(=O)CN2C(=O)N/C(=C\c3cccn3-c3ccc(C(=O)NOCc4ccccc4)cc3)C2=O)cc1
- Potency [1]: inactive
- Potency [2]: inactive

SMILES: C=C(C)C(=O)O[C@H]1[C@H]2C(=C)C(=O)O[C@@H]2C[C@@H](C)[C@@H]2O[C@@H]2C(=O)[C@](C)(O)[C@@H]1OC(C)=O
- Potency [1]: inactive
- Potency [2]: inactive

SMILES: FC(F)(F)c1ccccc1-c1nc(NCc2ccccc2)c2ccccc2n1
- Potency [1]: inactive
- Potency [2]: inactive

SMILES: Cc1nc(N2CCOCC2)c2nc(-c3ccccc3)n(CCN(C)C)c2n1
- Potency [1]: inactive
- Potency [2]: inactive

SMILES: N#Cc1nc(-c2cccc3ccccc23)oc1NC1CNC1
- Potency [1]: inactive
- Potency [2]: inactive

SMILES: C/C=C\C1=CCCC1Nc1ncnc2ccc(-c3c(C)noc3C)cc12 (stereo not given)
- Potency [1]: inactive
- Potency [2]: inactive

SMILES: CCCCNc1nc(C)nc2c1nc(-c1ccccc1)n2CCN1CCCCC1
- Potency [1]: inactive
- Potency [2]: inactive

SMILES: COc1ccc(-c2nnc3n2N=C(c2cccc(OC)c2)CS3)cc1
- Potency [1]: inactive
- Potency [2]: inactive

SMILES: CN(CC(=O)Nc1ccc(N2CCOCC2)cc1)Cc1ccccc1O
- Potency [1]: inactive
- Potency [2]: inactive

SMILES: O=C1CCCC2=C1C(c1[nH]ncc1Cl)N=C(Nc1nc3ccccc3s1)N2 (stereo not given)
- Potency [1]: inactive
- Potency [2]: inactive

SMILES: Cc1cc(C)nc(NC(=S)N2CCN(c3ccc([N+](=O)[O-])cc3Cl)CC2)c1
- Potency [1]: inactive
- Potency [2]: inactive

SMILES: CC(=O)Nc1sc2c(c1-c1cccc3ccccc13)CCNC2
- Potency [1]: inactive
- Potency [2]: inactive

SMILES: Cc1cc(C)nc(NC(=S)N2CCN(c3ccc(NS(C)(=O)=O)nn3)CC2)c1
- Potency [1]: inactive
- Potency [2]: inactive
